Compounds with a hit are over-represented: about 21% of the library has one in this group of screens.
NS1 inh: influenza NS1 inhibition; 0.4% of 270,000 active; AID 2326; Potency, µM (top dose mostly 46.1 µM); calls by dose curve; note: actives are rising curves; nearly all actives have a fitted effect of over 50% in size
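Read-out: OD600 growth recovery of NS1-expressing budding yeast. Cells grown overnight at 30C in -URA glucose medium, washed, resuspended and diluted 1:100 in 2% galactose assay medium, pH 6.0. Same strain lacking NS1 served as positive control.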
Shiga inhibitor: blocks Shiga toxin action in Vero cells; inhibition, % at 38.7 µM; Vero cells, Shiga toxin protein synthesis inhibition reporter; AID 2315; 9.2% of 290,000 active; in the data active = inhibition mostly above about 28%, no sharp cut-off; inactive = mostly below about 43%
Sm TGR inh: inhibitors of Schistosoma mansoni thioredoxin glutathione reductase; 3% of 360,000 active; Q962Y6; Potency, µM (titrated, usually from 114 µM), most hits filed as inhibitors; purified TGR, DTNB reduction, TNB absorbance 405 nm; note: nearly all actives have a fitted effect of over 60% in size
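TGR 20 nM + NADPH 100 uM (dispensed conc.), cpd preinc 15 min RT; start with NADPH (500 uM addition) then DTNB (15 mM addition). Kinetic TNB absorbance, 405 nm filter. Four-parameter Hill fit across titration.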
CHX counter: counter-screen for Shiga toxin inhibitors: cycloheximide protein synthesis inhibition. cell reporter, cycloheximide protein synthesis inhibition counterscreen. max response, %. 12% of 300,000 active. AID 2314; in the data active = max response mostly above about 13%, no sharp cut-off; inactive = mostly below about 14%; note: read at 38.3 µM for the half of the compounds with a filed dose
Pf growth 48h: P. falciparum growth inhibition at 48 hours (one generation) | AID 504832 | P. falciparum luciferase growth in erythrocytes, 48 h | Potency, µM (highest dose often 28.7 µM), usual class: inhibitors | 5.9% of 310,000 active
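Erythrocytes infected with P. falciparum carrying an integrated firefly luciferase reporter (2% hematocrit, 0.1% parasitemia final) were exposed to compounds in RPMI 1640 with 0.5% Albumax at 37 C, 5% CO2. Growth inhibition was scored as reduced luminescence.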
Pf growth 96h: inhibits malaria parasite growth, 96 h. P. falciparum luciferase reporter growth, 96 h. Potency, µM (doses to about 28.7 µM), most hits filed as inhibitors. 6.9% of 320,000 active. AID 504834
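Cell-based qHTS: luciferase-tagged P. falciparum in erythrocytes (2% hematocrit, 0.05% parasitemia final) incubated with compounds for 96 hours, 37 C, 5% CO2; luciferase detection reagent then added and luminescence measured.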
NS1 inh valid: validation of influenza NS1 protein function inhibitors; shares compounds with NS1 inh; influenza NS1 function cell assay, 15-point titration; activity change, negative = inhibition, % at 32.9 µM; 1,400 tested, under 10 active; AID 492980; calls by dose curve
Flu PR8 replic: reduces influenza A/PR/8/34 replication in MDCK cells; shares compounds with NS1 inh; MDCK infected influenza A/PR/8/34, virus titer TCID50; active compounds read low; AID 504647; 30% of 95 active; virus titer (log TCID50), log10 TCID50 at 5 µM; call rule not given here
Each line names hits and unclear results; the compound was inactive in the other large screens (follow-up assays come after a bar, where shown). Unless noted, calls come from the whole dose curve; as a rule, active = well fitted curve in the direction sought with a large enough effect; inconclusive = small, poorly fitted or top-dose-only effect, or another doubt; inactive = no such curve, though single readings can be large; an effect the other way counts as inactive or inconclusive.

CCOC(=O)c1[nH]c(C(=O)O)c(OC(=O)CC)c1C	Pf growth 48h inconclusive
Cc1nn(C)c2c1c(-c1ccccc1)cc(=O)n2Cc1c(F)cccc1Cl	none (no result: NS1 inh, Shiga inhibitor, CHX counter, Pf growth 48h, Pf growth 96h)
O=C1OCCN1C(=O)[C@H]1[C@H](c2ccc([N+](=O)[O-])cc2)C(c2cccc(Cl)c2)=NN1c1ccccc1	NS1 inh 22.4µM, Pf growth 96h inconclusive | NS1 inh valid inactive
Cc1nn(-c2ccccc2)c(C)c1/C=N/NC(=O)c1cc(-c2ccc(Cl)s2)[nH]n1	NS1 inh 8.9µM, Pf growth 48h inconclusive | NS1 inh valid inactive
CC(=O)c1ccccc1OCCOCCOCCOc1ccccc1C(C)=O	Pf growth 96h inconclusive
COc1ccccc1NS(=O)(=O)c1ccc(Cl)c(NC(=S)NC(=O)C2CCCC2)c1	NS1 inh 13µM | NS1 inh valid inactive
COc1ccc(N(C)S(=O)(=O)c2cccc(C(=O)OC(C(=O)Nc3cc(C)cc(C)c3)c3ccccc3)c2)cc1 (centres undefined)	NS1 inh 8.9µM | NS1 inh valid inactive
COC(=O)c1ccc(CS(=O)(=O)c2ccccc2C)o1	NS1 inh 1µM | NS1 inh valid inactive
Cc1cccc(C)c1OCc1cc(C(=O)NCC2CCCCC2)no1	none
Cc1ncc([N+](=O)[O-])n1CCOC(=O)Nc1ccc(Cl)c(Cl)c1	NS1 inh inconclusive, Pf growth 48h inconclusive | NS1 inh valid inactive
CCOC(=O)c1c(-c2ccco2)csc1N	NS1 inh 1.3µM, Sm TGR inh inconclusive (no result: Pf growth 96h) | NS1 inh valid inconclusive
Cc1ccc(/C=C/C(=O)Oc2ccc(C#N)cc2)o1	NS1 inh inconclusive, Sm TGR inh 50µM | NS1 inh valid inactive | Flu PR8 replic 7.5
O=c1oc2ccc(Br)cc2cc1-c1csc(-c2ccccc2)n1	none (no result: NS1 inh, Shiga inhibitor, CHX counter, Pf growth 48h, Pf growth 96h)
COc1ccccc1NC(=O)CSc1n[nH]c(-c2ccccn2)n1	Pf growth 96h inconclusive
Cc1cccc(-n2c(=S)[nH]c3c(oc4ccccc43)c2=O)c1	NS1 inh inconclusive, CHX counter 8.7 | NS1 inh valid inactive
CCCC(CCC)C(=O)OC1C[C@H]2CC[C@@H](C1)[N+]2(C)C (some centres undefined)	NS1 inh inconclusive, Pf growth 48h 12µM, Pf growth 96h 4.26µM | NS1 inh valid inactive
CC(C)c1ccc(S(=O)(=O)c2nnn3c2nc(NCCc2ccccc2)c2sccc23)cc1	none (no result: NS1 inh, Shiga inhibitor, CHX counter, Pf growth 48h, Pf growth 96h)
COc1cccc(CN2CC(O)=C(c3nc(-c4ccc(Cl)cc4)cs3)C2=N)c1	NS1 inh 5.01µM | NS1 inh valid inactive
COc1cccc(CNC(=O)CSc2c3c(nc4ccc(Cl)cc24)CCCC3)c1OC	none (no result: NS1 inh, Shiga inhibitor, CHX counter, Pf growth 48h, Pf growth 96h)
Cc1ccc(-n2ncc(C(=O)NCCCN3CCN(C)CC3)c2C2CCN(C(=O)OC(C)(C)C)CC2)cc1	none (no result: NS1 inh, Shiga inhibitor, CHX counter, Pf growth 48h, Pf growth 96h)
Cc1noc(/C=C/N(C)C)c1S(=O)(=O)N1CCC(C(=O)NC(C)(C)C)CC1	Pf growth 96h inconclusive
CSc1cccc(CNC(=O)C2CCC(=O)N(CC3CCCCC3)C2)c1 (centres undefined)	Pf growth 96h inconclusive
NC(=S)NNC(=O)c1cccc(Cl)c1	NS1 inh 3.2µM | NS1 inh valid inactive
CCc1cc2c(=O)n(Cc3ccco3)c(SCC(=O)N3CCCc4ccccc43)nc2s1	NS1 inh 7.1µM, Sm TGR inh 25µM, CHX counter 19, Pf growth 48h 9.3µM | NS1 inh valid inactive
C[C@@H](C(=O)Nc1ccc2ccccc2c1)[C@H]1C[C@]1(C)[C@H](NC(=O)c1cccnc1)c1ccccc1	NS1 inh 14µM, Pf growth 48h 5.2µM, Pf growth 96h 5.2µM | NS1 inh valid inactive | Flu PR8 replic inactive
Cc1ccccc1-c1nc2ccccc2c(=O)n1/N=C/c1ccccc1[N+](=O)[O-]	NS1 inh 3.2µM, Pf growth 48h inconclusive | NS1 inh valid inactive
Cc1ccc(C)c(-n2c(CNC(=O)c3ccco3)nnc2SCC(=O)Nc2nnc(C)s2)c1	none (no result: Pf growth 48h)
Cc1ccc(-c2nc3ncccc3o2)cc1NC(=O)c1cccc(OCC(C)C)c1	none (no result: NS1 inh, Shiga inhibitor, CHX counter, Pf growth 48h, Pf growth 96h)
Cc1cccc(NS(=O)(=O)c2ccc(C(=O)N3CCC3)cc2)c1C	none (no result: NS1 inh, Shiga inhibitor, CHX counter)
O=C(NCc1ccc2c(c1)OCO2)C12CN(Cc3ccccc3)CC1C(c1cccc([N+](=O)[O-])c1)=NO2 (centres undefined)	NS1 inh 13µM, Pf growth 48h 9.3µM, Pf growth 96h inconclusive | NS1 inh valid inactive
COc1ccc(N(C)S(=O)(=O)c2cccc(C(=O)N3CCN(S(=O)(=O)c4ccc(C)cc4)CC3)c2)cc1	NS1 inh 11µM, Pf growth 48h 5.9µM, Pf growth 96h 2.6µM | NS1 inh valid inactive
COc1cc(OC)cc(-c2nc3ccccc3c(=O)o2)c1	none
O=C(CCNC(=O)C1CCN(S(=O)(=O)c2ccccc2)CC1)NCc1ccncc1	none
Cc1ccc(OCc2nnc(SCC(=O)c3cccc([N+](=O)[O-])c3)n2C)cc1	Pf growth 48h inconclusive, Pf growth 96h inconclusive
CC1C/C(=N\NC(=S)NCc2ccccc2)CC(C)(C)C1 (centres undefined)	NS1 inh inconclusive, Pf growth 96h 4.1µM (no result: Pf growth 48h) | NS1 inh valid inconclusive
CCOc1ccc(/C(O)=C2/C(=O)C(=O)N(c3ncccn3)C2c2ccccc2)cc1 (centres undefined)	NS1 inh 2µM, Shiga inhibitor 58, CHX counter 66 | NS1 inh valid inactive
CN[C@H](Cc1ccccc1)c1cccc(OC)c1O	none (no result: Shiga inhibitor, Sm TGR inh, CHX counter, Pf growth 48h, Pf growth 96h)
C[C@@H](C(=O)Nc1ccc2ccccc2c1)[C@@H]1C[C@@]1(C)[C@@H](NC(=O)c1ccccc1)c1ccccc1	NS1 inh 13µM, Pf growth 48h inconclusive, Pf growth 96h 13µM | NS1 inh valid inactive | Flu PR8 replic inactive
OC(Cc1nc2ccccc2[nH]1)c1ccccc1Cl (centres undefined)	NS1 inh 0.28µM, Shiga inhibitor 107, CHX counter 49, Pf growth 96h inconclusive | NS1 inh valid inactive
O=[N+]([O-])c1ccc(Cl)c(S(=O)(=O)NC2=NCCC2)c1	none (no result: NS1 inh, Shiga inhibitor, CHX counter)
O=C(CN1N=C(c2ccccc2)CCC1=O)NCc1ccco1	none
O=c1cc2c(nn1Cc1ccccc1Cl)-c1ccccc1CC2	Pf growth 48h inconclusive (no result: Pf growth 96h)
CCOc1ccc(NC(=O)Cn2c(=O)n(Cc3nc(-c4ccccc4)no3)c(=O)c3ccccc32)cc1	none (no result: NS1 inh, Shiga inhibitor, CHX counter, Pf growth 48h, Pf growth 96h)
COc1cc(C(C(=O)NC2CCCCC2)N(C(=O)c2snc(C(N)=O)c2N)c2ccc(C)cc2)ccc1O (centres undefined)	NS1 inh inconclusive, Pf growth 48h 7.38µM | NS1 inh valid inactive

Screening results from PubChem.
